The panel holds about 83,000 compounds, 20% with a hit somewhere; the sample as a whole holds those more often.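 Interpretation: 100, growth as untreated; towards 0, rising growth inhibition; 0, no net growth; 0 to -100, cell death. Compounds scoring below 10 were considered active.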 Calls of active or inactive are those of the source.
Key:
Test in all cases: NCI-60 one-dose screen, 48 h (100 = growth as untreated, 0 = no growth, -100 = all killed)
Details in all cases: 10 µM unless noted
[1] = test system: SN12C renal
[2] = test system: UO-31 renal
[3] = test system: TK-10 renal
[4] = test system: ACHN renal
[5] = test system: CAKI-1 renal
[6] = test system: A498 renal
[7] = test system: CCRF-CEM leukemia
[8] = test system: MOLT-4 leukemia
[9] = test system: SR leukemia

Measured: growth

O=C(O)CCCN1C(=O)C2C3CCC(C3)C2C1=O (configuration not stated)
inactive: [1] 103% | [2] 90.5% | [3] 98.2% | [4] 109% | [5] 97.2% | [6] 105% | [7] 108% | [8] 104% | [9] 112%

O=c1[nH]nnc2c1ncn2C1OC(CO)C(O)C1O (configuration not stated)
inactive: [1] 97.7% | [2] 36% | [3] 39.8% | [4] 30.2% | [5] 25.2% | [6] 86.7% | [7] 27.5% | [8] 26.3% | [9] 37.7%

Clc1ccc(-c2nnc(COc3ccc(C4=NNC(c5ccco5)C4)cc3)o2)cc1 (configuration not stated)
inactive: [1] 86.5% | [2] 67.3% | [3] 83.4% | [4] 94.9% | [5] 86.4% | [6] 83.8% | [7] 84.7% | [8] 85.5% | [9] 80.7%

COc1cc(C(=O)O/N=C(\N)Cc2cccc3ccccc23)cc(OC)c1OC
active: [2] -44.3% | [3] -43.8% | [7] -5.01% | [8] 1.56% | [9] -30.4%
inactive: [1] 63% | [4] 42.9% | [5] 22.9% | [6] 44.6%

COc1cc(C(=O)NN=C2c3ccccc3-c3ccccc32)cc(OC)c1OC
active: [6] 6.68%
inactive: [1] 41.6% | [2] 46.5% | [3] 55.5% | [4] 46.4% | [5] 24.6% | [7] 25.5% | [8] 39.3% | [9] 13.9%

COc1cc(C#N)cc2[nH]c(=O)oc12
inactive: [1] 115% | [2] 85.6% | [3] 103% | [4] 99.7% | [5] 91.8% | [6] 82.5% | [7] 109% | [8] 123% | [9] 120%

Cc1cc(Nc2ccc(OCc3ccccc3)cc2)nc2cc(O)ccc12
active: [7] 8.27% | [9] -17.5%
inactive: [1] 78.2% | [2] 44.9% | [3] 73.4% | [4] 73.8% | [5] 72.3% | [6] 95.8% | [8] 26%

CCOc1cc(Cl)c(C(C)NC(=O)c2cccc(OC)c2)cc1OCC (configuration not stated)
inactive: [6] 26.2%
active: [1] -23.3% | [2] -92.5% | [3] -62.4% | [4] -73.3% | [5] -39.1% | [7] -24.5% | [8] -10.2% | [9] -19.1%

CC(C)(C)c1ccc(C2CC(=O)C3=C(C2)Nc2ccccc2N(C(=O)c2ccccc2Cl)C3c2ccc(F)cc2)cc1 (configuration not stated)
inactive: [2] 23.7% | [3] 58.9% | [4] 19.9% | [6] 35.5% | [7] 15.7%
active: [1] 3.86% | [5] 2.95% | [8] 6.7% | [9] 9.77%

CCOC(=O)C1=CN(C)C=C(C(=O)OCC)C1c1cc(Br)c(OCC)c(OC)c1
inactive: [1] 56.5% | [2] 16.3% | [3] 43% | [4] 54.6% | [5] 52.5% | [6] 59.1% | [7] 32.9% | [8] 27.5%
active: [9] -0.61%

Nc1ncnc(N)c1NC(=O)c1ccc(OCc2ccccc2)cc1
inactive: [1] 98.9% | [2] 88.1% | [3] 99.3% | [4] 99.9% | [5] 99.3% | [6] 98% | [7] 98.5% | [8] 96.8% | [9] 94%

COc1nccc2cc3c(=O)n4c(cc5ccccc54)c(=O)n3c12
inactive: [1] 95.7% | [2] 53.4% | [3] 131% | [4] 96% | [5] 92.5% | [6] 108% | [7] 96.5% | [8] 86.3% | [9] 87.1%

Cc1ccc(Cn2c(N3CCC(C(=O)NCc4cccs4)CC3)nc3ccccc32)cc1
inactive: [1] 87.9% | [2] 65% | [3] 95.7% | [4] 98.5% | [5] 89.1% | [6] 62.4% | [8] 21.6%
active: [7] 8.48% | [9] -37%

O=C(NC1CCN(Cc2ccccc2)CC1)c1cc2nc(-c3ccc(Cl)s3)cc(C(F)(F)F)n2n1
inactive: [1] 91.3% | [2] 96.1% | [3] 84.9% | [4] 96.4% | [5] 102% | [6] 98.6%
active: [7] -21.7% | [8] -34.3% | [9] -8.99%

O=S(=O)(c1ccc(NC(=S)NC23CC4CC(CC(C4)C2)C3)cc1)N1CCCCC1
active: [8] -14.7% | [9] -21.9%
inactive: [1] 96.5% | [2] 61.6% | [3] 111% | [4] 93.6% | [5] 61.8% | [6] 78.8% | [7] 13.9%

COc1ccc(C(=O)C2CC2c2ccc(Cl)cc2)cc1 (configuration not stated)
active: [7] 9.89%
inactive: [1] 85% | [2] 64.4% | [3] 103% | [4] 78.6% | [5] 87.9% | [6] 114% | [8] 41.2% | [9] 77.8%

CC(=Nc1ccccc1)C1=C(O)C(Cc2ccc(F)cc2)NC1=O (configuration not stated)
active: [9] 6.59%
inactive: [1] 49.1% | [2] 44.3% | [3] 41.9% | [4] 50.9% | [5] 33.6% | [6] 19.3% | [7] 10.7% | [8] 14.5%

COc1c2ccoc2c(/C=C/C=O)c2oc(-c3ccccc3)cc(=O)c12
active: [7] 0.373% | [9] 5.33%
inactive: [1] 38.7% | [2] 60.1% | [3] 93.8% | [4] 91.5% | [5] 93.1% | [6] 72.4% | [8] 10.4%

C[n+]1c2ccccc2nc2ccc(NCCO)cc21
inactive: [1] 85.6% | [2] 45.8% | [3] 127% | [4] 83.7% | [5] 93.4% | [6] 75.1% | [7] 64.5% | [8] 63.8% | [9] 60.3%

O=S1(=O)CCN(Cc2ccccc2)CC1
inactive: [1] 101% | [2] 103% | [3] 94.3% | [4] 97% | [5] 89.1% | [6] 75.9% | [7] 98.1% | [8] 105% | [9] 87.3%

COc1ccc(Nc2nc(N/N=C/c3ccc(O)cc3)nc(Nc3ccc([N+](=O)[O-])cc3)n2)cc1
inactive: [1] 103% | [2] 103% | [3] 115% | [4] 103% | [5] 123% | [6] 105% | [7] 99.9% | [8] 108% | [9] 105%

Cn1c(C(=O)c2cccc3ccccc23)nc2ccccc21
inactive: [1] 11.8% | [3] 21.3% | [4] 11% | [6] 36.3%
active: [2] -21.3% | [5] -11.9% | [7] 8.07% | [8] 9.16% | [9] 4.54%

C=C(C)CCC(C)N1CCC(N2CCC(C(=O)NCCc3ccccc3)CC2)CC1 (configuration not stated)
inactive: [1] 57.5% | [2] 78.2% | [3] 114% | [4] 72.1% | [5] 89.1% | [6] 72% | [7] 45.5% | [8] 42.9%
active: [9] 4.33%

COc1ccc(-c2nsc3c2NC(=O)CC3c2cccc(OC)c2)cc1 (configuration not stated)
inactive: [1] 66.9% | [2] 46.3% | [3] 61.9% | [4] 55.1% | [5] 32.9% | [6] 27.4% | [7] 14.2% | [8] 32.2% | [9] 24.3%

CCn1c(SCC(=O)Nc2cc(C(F)(F)F)ccc2Cl)nc2ccccc2c1=O
inactive: [1] 57.1% | [2] 22.7% | [3] 33.7% | [4] 39.1% | [5] 48.4% | [6] 35.6%
active: [7] -3.31% | [8] -7.72% | [9] -16.2%

FC(F)(F)c1cccc(CNC2CCN(CCc3ccccc3)CC2)c1
inactive: [1] 85.4% | [2] 56.3% | [3] 79.8% | [4] 90.7% | [5] 60.2% | [6] 60.4% | [7] 13.2% | [8] 54.3% | [9] 29.3%

COc1ccc(CN2CCCC(C(=O)c3ccc(C(F)(F)F)cc3)C2)c(O)c1 (configuration not stated)
inactive: [1] 31.8% | [2] 26.4% | [3] 34.6% | [4] 38% | [5] 32.6% | [6] 15.2% | [8] 13.6%
active: [7] 8.95% | [9] 3.77%

COC(=O)c1cc2c(n1Cc1ccccc1)-c1oncc1CCC2
inactive: [1] 73.2% | [2] 79.9% | [3] 102% | [4] 79.8% | [5] 78.7% | [6] 53.8% | [7] 61.7% | [8] 61.7% | [9] 12.2%
